Data taken from PubChem BioAssay.
The source made the active and inactive calls.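 How the source made its calls, unless noted: active means compounds whose cell count with miR-34 switched on is under 0.7 times the count with it off; inactive means the rest.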 *1 amine or outer side, *2 acyl side, *3 side chain or, on linkers, in order; H or OH if unused. Where a SMILES comes first, the peptide text is derived from it. Bridges are numbered along the chain shown (N, C = ends). Roman numbers before positions name the chains, in order. [ ]: non-standard residue; d: D form. Hexamethylenediamine = C(CCCN[*:2])CCN[*:1]; Dip = N[CH](C(=O)O)C(c1ccccc1)c1ccccc1; Chg = N[CH](C(=O)O)C1CCCCC1; NMeA = CN[CH](C)C(=O)O

Key:
[1] = viability loss with induced miR-34 in A549 – imaging, A549 dox-inducible miR-34, nuclei and caspase counts, primary screen (AID 1347080); conditions: A549 miR-34 inducible, Hoechst nuclei count, 48 h
[2] = MELAS cybrid and Rieske KO viability enhancers – cell-based, MELAS cybrids, Rieske KO mouse fibroblasts, CellTiter-Glo, primary screen (AID 1508586;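 active means mean z-score across replicates of 1.96 or higher in either the MELAS or the Rieske mutant cell line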;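 further: z relative to plate mean and SD of compound and empty wells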); conditions: low glucose
[3] = system: Hepatitis C virus NS3 helicase; test: blockers of NS3h binding to ssDNA – biochemical, fluorescence polarization, LOPAC1280 library, primary screen (AID 687035; in the data active means inhibition above about 37%); conditions: Purified HCV NS3 helicase, Cy5-dT15 ssDNA binding fluorescence polarization; stronger effect = higher value; concentration not given here
[4] = compounds altering Cy5-DNA-NS3h complex signal – biochemical, LOPAC1280, artefact control for HCV NS3 helicase inhibitor project (AID 687037; call rule not given here); conditions: Cy5-DNA-NS3h complex fluorescence interference counterscreen
[5] = blockers of cellular phospholipid synthesis – cell-based, LOPAC library, screen 4, primary screen (AID 1347384; call rule not given here); conditions: animal cells, phospholipid biosynthesis inhibition screen; at 10 µM
[6] = galactose survival enhancers in mitochondrial complex I cybrids – cell-based, galactose medium, ATP luminescence, primary screen (AID 1645843;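 active means z-score of at least 1.8 in each of two replicates, scored against plate mean and spread of sample wells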;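 further: positive z means more ATP and so rescue of galactose-driven cybrid death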); conditions: complex I mutant cybrid cells, 72 h, stronger effect = higher value
[7] = compounds altering circadian rhythm period length – cell-based, LOPAC library, luminescence reporter (AID 2774; call rule not given here;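 further: values are relative to mean of DMSO wells on each plate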); conditions: circadian reporter cells, at 7 µM, actives lie on both sides
[8] = stronger effect = lower value, cell number ratio, induced over uninduced
[9] = measured here: relative caspase fold change +Dox/-Dox
[10] = measured here: total cells with miR-34 induction, stronger effect = lower value
[11] = measured here: total cells without miR-34 induction
[12] = MELAS cybrid survival, CellTiter-Glo 48 h, stronger effect = higher value
[13] = Rieske KO mouse fibroblast survival, CellTiter-Glo 72 h

| SMILES | fold change [1, 8] | fold change [1, 9] | cell count [1, 10] | cell count [1, 11] | z-score [2, 12] | z-score [2, 13] | inhibition [3] | fluorescence ratio (interference) [4] | outcome [5] | z-score [6] | period change [7] |
| --- | --- | --- | --- | --- | --- | --- | --- | --- | --- | --- | --- |
| CC1CC=CC=CC=CC=CC(O[C@@H]2OC(C)C(O)C(N)C2O)C[C@@H]2O[C@](O)(CC(O)C[C@H]3OC3C=CC(=O)O1)CC(O)C2C(=O)O (some centres not stated) | 0.876 (inactive) | 1.14 | 7260 | 8280 | -0.47 (inactive) | -0.427 |  |  |  |  |  |
| Cn1ncnc1C1c2n[nH]c(=O)c3cc(F)cc(c23)NC1c1ccc(F)cc1 (configuration not stated) | 0.895 (inactive) | 1.04 | 2740 | 3060 | -0.229 (inactive) | -0.124 |  |  |  |  |  |
| Cc1ccc(Cl)cc1N(CC(=O)Nc1c(F)cccc1F)S(C)(=O)=O | 0.888 (inactive) | 0.518 | 8090 | 9110 | -0.403 (inactive) | 0.642 |  |  |  |  |  |
| COc1cc(CCC(C)=O)ccc1O | 0.964 (inactive) | 0.351 | 7540 | 7830 | -0.174 (inactive) | -0.0455 |  |  |  |  |  |
| CNC(C)C(=O)NC(C(=O)N1CCCC1C(=O)NC(C(=O)NCCCCCCNC(=O)C(NC(=O)C1CCCN1C(=O)C(NC(=O)C(C)NC)C1CCCCC1)C(c1ccccc1)c1ccccc1)C(c1ccccc1)c1ccccc1)C1CCCCC1 (configuration not stated) (I: H-[NMeA][Chg]P[Dip] / II: H-[NMeA][Chg]P[Dip]; linker I:C-II:C via Hexamethylenediamine; configuration not given here) | 0.971 (inactive) | 0.501 | 8750 | 9000 | -0.461 (inactive) | -0.132 |  |  |  |  |  |
| COc1ccc(-c2cc3ncc(C)n3c(Nc3ncccc3C(N)=O)n2)cc1OC | 0.944 (inactive) | 1.3 | 8700 | 9220 |  |  | -1% (inactive) | 1 (inactive) | inactive | 0.16 (inactive) |  |
| O=S(=O)(c1ccccc1)c1cnc2c(N3CCNCC3)cccc2c1 | 0.946 (inactive) | 0.61 | 7690 | 8130 | -0.577 (inactive) | -0.0242 |  |  |  |  |  |
| CC(C)(C(=O)NCC(F)(F)C(F)(F)F)C(=O)NC1C(=O)Nc2ccccc2-c2ccccc21 (configuration not stated) | 0.97 (inactive) | 0.87 | 7630 | 7860 | -0.378 (inactive) | 0.321 |  |  |  |  |  |
| CCCCC#Cc1nc(NC)c2ncn([C@@H]3O[C@H](CO)C(O)[C@@H]3O)c2n1 (some centres not stated) | 1.02 (inactive) | 2.24 | 10300 | 10100 |  |  | -2% (inactive) | 1 (inactive) | inactive | 0.245 (inactive) |  |
| O=C1CN(/N=C/c2ccc(-c3ccc([N+](=O)[O-])cc3)o2)C(=O)N1 | 0.852 (inactive) | 0.844 | 3600 | 4220 |  |  |  |  | inactive |  | 0.19 h (inactive) |
| CC[n+]1c(/C=C/C=C2/N(C)c3ccccc3C2(C)C)sc2ccccc21 | 1.18 (inactive) | 0.865 | 1270 | 1080 |  |  | 1% (inactive) | 0.9 (inactive) | inactive | -1.04 (inactive) |  |
| Cc1cc2c(cc1Cl)N(C(=O)Nc1ccnc3ccccc13)CC2 | 1.12 (inactive) | 1.03 | 10500 | 9390 |  |  | -1% (inactive) | 0.9 (inactive) | inactive | -0.09 (inactive) |  |
| Nc1cc(F)ccc1NC(=O)C=Cc1cnn(CC=Cc2ccccc2)c1 | 0.91 (inactive) | 0.53 | 6990 | 7680 | -0.402 (inactive) | -2.77 |  |  |  |  |  |
| CNc1ncnc2c1ncn2C1OC(CO)C(O)C1O (configuration not stated) | 0.908 (inactive) | 0.537 | 7310 | 8050 | -0.0172 (inactive) | -0.235 |  |  |  |  |  |
| CCC(=C(CC)c1ccc(O)cc1)c1ccc(O)cc1 | 0.852 (inactive) | 1.22 | 7280 | 8550 | -0.347 (inactive) | 0.452 |  |  |  |  |  |
| O=C(CSc1nc2c(c(=O)n1-c1ccccc1)SCC2)Nc1ccc(-c2ccccc2)cn1 | 0.945 (inactive) | 0.349 | 7310 | 7740 | -0.49 (inactive) | 0.404 |  |  |  |  |  |
| Cn1c(=O)cc(N2CCCC(N)C2)n(Cc2cc(F)ccc2C#N)c1=O (configuration not stated) | 0.894 (inactive) | 0.61 | 8440 | 9440 | -0.335 (inactive) | 1.48 |  |  |  |  |  |
| O=C(Nc1ccccc1)N1CCN(c2nc(-c3ccccc3)ns2)CC1 | 1.02 (inactive) | 0.483 | 7250 | 7080 | -0.215 (inactive) | 0.0401 |  |  |  |  |  |
| CC(C)(F)CC(NC(c1ccc(-c2ccc(S(C)(=O)=O)cc2)cc1)C(F)(F)F)C(=O)NC1(C#N)CC1 (configuration not stated) | 0.826 (inactive) | 0.999 | 7020 | 8500 | -0.379 (inactive) | -0.123 |  |  |  |  |  |
| COc1ccc(/C=C2\COc3ccc(C)cc3C2=O)cc1O | 1.16 (inactive) | 2.59 | 3090 | 2660 |  |  | 1% (inactive) | 1 (inactive) | inactive | -1.36 (inactive) |  |

| SMILES | fold change [1, 8] | fold change [1, 9] | cell count [1, 10] | cell count [1, 11] | z-score [2, 12] | z-score [2, 13] | inhibition [3] | fluorescence ratio (interference) [4] | outcome [5] | z-score [6] | period change [7] |
| --- | --- | --- | --- | --- | --- | --- | --- | --- | --- | --- | --- |
| N[C@H](CCCP(=O)(O)O)C(=O)O | 0.903 (inactive) | 1.61 | 9420 | 10400 |  |  | -1% (inactive) | 1.1 (inactive) | inactive | 0.08 (inactive) |  |
| O=C(C=Cn1cnc(-c2cc(C(F)(F)F)cc(C(F)(F)F)c2)n1)N1CC(F)(F)C1 | 0.887 (inactive) | 0.422 | 1980 | 2230 | -0.618 (inactive) | -7.49 |  |  |  |  |  |
| OCC1OC(OCCc2ccc(O)cc2)C(O)C(O)C1O (configuration not stated) | 0.962 (inactive) | 0.762 | 10000 | 10400 | -0.35 (inactive) | 0.467 |  |  |  |  |  |
| O=C(Nc1cccc(Cl)c1)c1ccccn1 | 0.981 (inactive) | 0.991 | 7550 | 7700 | 0.406 (inactive) | -0.326 |  |  |  |  |  |
| CC(C)C(C(=O)Nc1ccc(C(=O)NO)cc1)c1ccccc1 (configuration not stated) | 0.964 (inactive) | 0.891 | 1000 | 1040 | 2.39 (active) | 0.0158 |  |  |  |  |  |
| CC1(C)CCC(c2ccc(Cl)cc2)=C(CN2CCN(c3ccc(C(=O)NS(=O)(=O)c4ccc(NC(CCN5CCOCC5)CSc5ccccc5)c(S(=O)(=O)C(F)(F)F)c4)cc3)CC2)C1 (configuration not stated) | 1.03 (inactive) | 0.848 | 4260 | 4140 | 0.179 (inactive) | -2.71 |  |  |  |  |  |
| CN(C)CCCc1cc(C(=O)Nc2ccc(-c3ccncc3)cc2)ccc1O | 1 (inactive) | 1.13 | 7450 | 7450 |  |  | -1% (inactive) | 1 (inactive) | inactive | 1.58 (inactive) |  |
| Cn1ncc(S(=O)(=O)Cc2ccccc2)c(Br)c1=O | 1.14 (inactive) | 1.46 | 2510 | 2200 |  |  | -3% (inactive) | 0.9 (inactive) | inactive | -1.24 (inactive) |  |
| O=C1/C(=C/c2ccsc2)CC/C1=C\c1cccs1 | 0.99 (inactive) | 1.31 | 9920 | 10000 |  |  | -4% (inactive) | 1 (inactive) | inactive | 1.23 (inactive) |  |
| C[C@]12CCC(O)CC1=CCC1C2CC[C@]2(C)C(n3cnc4ccccc43)=CCC12 (some centres not stated) | 0.927 (inactive) | 0.715 | 7740 | 8340 | -0.32 (inactive) | -0.165 |  |  |  |  |  |
| CC(NC(=O)CCc1nc2ccccc2c(=O)[nH]1)c1ccccc1 (configuration not stated) | 0.914 (inactive) | 0.487 | 8620 | 9430 | -0.406 (inactive) | -0.138 |  |  |  |  |  |
| CC(C)N(CC1OC(n2cnc3c(N)ncnc32)C(O)C1O)C1CC(CCc2nc3ccc(C(C)(C)C)cc3[nH]2)C1 (configuration not stated) | 0.923 (inactive) | 0.796 | 8950 | 9700 | -0.166 (inactive) | -0.146 |  |  |  |  |  |
| Cc1cc(NC(=O)c2cccc(NC(=O)C=CCN(C)C)c2)ccc1Nc1nccc(-c2cccnc2)n1 | 0.969 (inactive) | 0.805 | 6190 | 6390 | -0.659 (inactive) | 0.143 |  |  |  |  |  |
| Clc1nccc2c1ccc1ccccc12 | 1.47 (inactive) | 1.16 | 8620 | 5870 |  |  | -2% (inactive) | 1 (inactive) | inactive | 0.565 (inactive) |  |
| Cc1cc(C)c(C=C2C(=O)Nc3ccccc32)[nH]1 | 0.941 (inactive) | 0.528 | 5670 | 6030 | 0.363 (inactive) | -0.0507 |  |  |  |  |  |
| CCNc1nc2c(ncn2[C@H]2C[C@H](O)[C@@H](CO)O2)c(=O)[nH]1 | 0.97 (inactive) | 1.78 | 9970 | 10300 |  |  | -2% (inactive) | 1 (inactive) | inactive | -0.005 (inactive) |  |
| COC(=O)NC(C(=O)NC(Cc1ccccc1)C(O)CN(Cc1ccc(-c2ccccn2)cc1)NC(=O)C(NC(=O)OC)C(C)(C)C)C(C)(C)C (configuration not stated) | 0.891 (inactive) | 0.981 | 6490 | 7280 | -0.349 (inactive) | 0.446 |  |  |  |  |  |
| O=C(c1cn(Cc2cncn2Cc2ccc(Br)cc2)cc1-c1cccc2ccccc12)N1CCOCC1 | 0.999 (inactive) | 0.553 | 3260 | 3270 | -0.128 (inactive) | -1.26 |  |  |  |  |  |
| CCOC(=O)C1=C(N)Oc2ccc(Br)cc2[C@H]1C(C#N)C(=O)OCC (some centres not stated) | 0.989 (inactive) | 0.887 | 5900 | 5960 | -0.334 (inactive) | 0.811 |  |  |  |  |  |
| CCC1C(=O)N(C)c2cnc(Nc3ccc(C(=O)NC4CCN(C)CC4)cc3OC)nc2N1C1CCCC1 (configuration not stated) | 1.18 (inactive) | 0.761 | 1360 | 1150 | 1.18 (inactive) | -1.35 |  |  |  |  |  |
